Among the data in PubChem BioAssay are composite z-score and z-score values, retold here.

The test system of assay [1] is PRMT1 (protein arginine N-methyltransferase 1). The assay is described as follows: small molecules binding arginine methyltransferase PRMT1 – biochemical, small-molecule microarray, 635 nm fluorescence, primary screen (AID 1088).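 Further: binding of Prmt1 protein to compounds spotted on small-molecule microarray slides.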 The conditions noted are these: higher = more signal.
Assay [2] can be described thus: growth effects on S. cerevisiae YJM789 – YJM789 clinical isolate, OD600, 24 h, basal, primary screen (AID 1089).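 Further: growth of clinical yeast isolate S. cerevisiae YJM 789 seeded 1000 cells per well; test concentration not given here.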 The conditions noted are these: higher = more signal, called active from +8 up or from −8 down.
The nature of assay [3]: S. pombe growth modifiers, basal conditions – strain 972, OD600, 24 h, no modulator, primary screen (AID 1090).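 Further: basal condition with compound alone and no growth modifier present; test concentration not given here.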 The conditions noted are these: S. pombe 972 growth, higher = more signal, called active from +8 up or from −8 down.
Assay [4] is described as follows: budding yeast growth modifiers under rapamycin – strain BY4716, OD600, 96 h, primary screen (AID 1091). Further: test concentration not given here. The following applies: S. cerevisiae BY4716 + rapamycin, higher = more signal, called active from +8 up or from −8 down.
Assay [5] addresses Torsin-1A-interacting protein 2 (Homo sapiens) (UniProt Q8NFQ8). The assay can be described thus: small molecules binding lysate-expressed LULL1 – cell lysate, human LULL1 lysate, 635/667 nm fluorescence, primary screen (AID 1092).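 Further: probe is lysate of COS7 cells overexpressing human LULL1; score merges per-feature 667 nm fluorescence with signal-to-noise.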 The following applies: small-molecule microarray, hLULL1 lysate binding, 635 nm fluorescence; higher = more signal.
Assay [6] is described as follows: optical density change of DRC41 E. coli – strain DRC41, OD650, 24 h, E. coli filamentation project, primary screen (AID 1093).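 Further: MC1000 strain lacking acrAB efflux and sulA so SOS filamentation is blocked; test concentration not given here.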 The following applies: E. coli DRC41 growth, higher = more signal, called active from +8 up or from −8 down.
Assay [7] in a line: probe aLefty2 binding to arrayed compounds – biochemical, biotinylated probe, 635/667 nm fluorescence, primary screen (AID 1094).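 Further: score merges spot fluorescence near 667 nm with spot signal-to-noise ratio.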 The conditions noted are these: small-molecule microarray, higher = more signal.
Assay [8] relates to Noggin (protein binding on small-molecule microarray). The assay is described as follows: small molecules binding Noggin protein – biochemical, 635/667 nm fluorescence, primary screen (AID 1095).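 Further: score merges 667 nm feature fluorescence with signal to noise over triplicate slides.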 The conditions noted are these: 635 nm fluorescence, higher = more signal.
For assay [9], the target named is Neurogenic locus notch homolog protein 3 (Homo sapiens) (UniProt Q9UM47). The assay is described as follows: small molecules binding NOTCH3 protein – biochemical, 635/667 nm fluorescence, primary screen (AID 1096). The following applies: small-molecule microarray, 635 nm fluorescence, higher = more signal.
Sequence of Neurogenic locus notch homolog protein 3 (Homo sapiens) (Q9UM47 whole entry, looked up): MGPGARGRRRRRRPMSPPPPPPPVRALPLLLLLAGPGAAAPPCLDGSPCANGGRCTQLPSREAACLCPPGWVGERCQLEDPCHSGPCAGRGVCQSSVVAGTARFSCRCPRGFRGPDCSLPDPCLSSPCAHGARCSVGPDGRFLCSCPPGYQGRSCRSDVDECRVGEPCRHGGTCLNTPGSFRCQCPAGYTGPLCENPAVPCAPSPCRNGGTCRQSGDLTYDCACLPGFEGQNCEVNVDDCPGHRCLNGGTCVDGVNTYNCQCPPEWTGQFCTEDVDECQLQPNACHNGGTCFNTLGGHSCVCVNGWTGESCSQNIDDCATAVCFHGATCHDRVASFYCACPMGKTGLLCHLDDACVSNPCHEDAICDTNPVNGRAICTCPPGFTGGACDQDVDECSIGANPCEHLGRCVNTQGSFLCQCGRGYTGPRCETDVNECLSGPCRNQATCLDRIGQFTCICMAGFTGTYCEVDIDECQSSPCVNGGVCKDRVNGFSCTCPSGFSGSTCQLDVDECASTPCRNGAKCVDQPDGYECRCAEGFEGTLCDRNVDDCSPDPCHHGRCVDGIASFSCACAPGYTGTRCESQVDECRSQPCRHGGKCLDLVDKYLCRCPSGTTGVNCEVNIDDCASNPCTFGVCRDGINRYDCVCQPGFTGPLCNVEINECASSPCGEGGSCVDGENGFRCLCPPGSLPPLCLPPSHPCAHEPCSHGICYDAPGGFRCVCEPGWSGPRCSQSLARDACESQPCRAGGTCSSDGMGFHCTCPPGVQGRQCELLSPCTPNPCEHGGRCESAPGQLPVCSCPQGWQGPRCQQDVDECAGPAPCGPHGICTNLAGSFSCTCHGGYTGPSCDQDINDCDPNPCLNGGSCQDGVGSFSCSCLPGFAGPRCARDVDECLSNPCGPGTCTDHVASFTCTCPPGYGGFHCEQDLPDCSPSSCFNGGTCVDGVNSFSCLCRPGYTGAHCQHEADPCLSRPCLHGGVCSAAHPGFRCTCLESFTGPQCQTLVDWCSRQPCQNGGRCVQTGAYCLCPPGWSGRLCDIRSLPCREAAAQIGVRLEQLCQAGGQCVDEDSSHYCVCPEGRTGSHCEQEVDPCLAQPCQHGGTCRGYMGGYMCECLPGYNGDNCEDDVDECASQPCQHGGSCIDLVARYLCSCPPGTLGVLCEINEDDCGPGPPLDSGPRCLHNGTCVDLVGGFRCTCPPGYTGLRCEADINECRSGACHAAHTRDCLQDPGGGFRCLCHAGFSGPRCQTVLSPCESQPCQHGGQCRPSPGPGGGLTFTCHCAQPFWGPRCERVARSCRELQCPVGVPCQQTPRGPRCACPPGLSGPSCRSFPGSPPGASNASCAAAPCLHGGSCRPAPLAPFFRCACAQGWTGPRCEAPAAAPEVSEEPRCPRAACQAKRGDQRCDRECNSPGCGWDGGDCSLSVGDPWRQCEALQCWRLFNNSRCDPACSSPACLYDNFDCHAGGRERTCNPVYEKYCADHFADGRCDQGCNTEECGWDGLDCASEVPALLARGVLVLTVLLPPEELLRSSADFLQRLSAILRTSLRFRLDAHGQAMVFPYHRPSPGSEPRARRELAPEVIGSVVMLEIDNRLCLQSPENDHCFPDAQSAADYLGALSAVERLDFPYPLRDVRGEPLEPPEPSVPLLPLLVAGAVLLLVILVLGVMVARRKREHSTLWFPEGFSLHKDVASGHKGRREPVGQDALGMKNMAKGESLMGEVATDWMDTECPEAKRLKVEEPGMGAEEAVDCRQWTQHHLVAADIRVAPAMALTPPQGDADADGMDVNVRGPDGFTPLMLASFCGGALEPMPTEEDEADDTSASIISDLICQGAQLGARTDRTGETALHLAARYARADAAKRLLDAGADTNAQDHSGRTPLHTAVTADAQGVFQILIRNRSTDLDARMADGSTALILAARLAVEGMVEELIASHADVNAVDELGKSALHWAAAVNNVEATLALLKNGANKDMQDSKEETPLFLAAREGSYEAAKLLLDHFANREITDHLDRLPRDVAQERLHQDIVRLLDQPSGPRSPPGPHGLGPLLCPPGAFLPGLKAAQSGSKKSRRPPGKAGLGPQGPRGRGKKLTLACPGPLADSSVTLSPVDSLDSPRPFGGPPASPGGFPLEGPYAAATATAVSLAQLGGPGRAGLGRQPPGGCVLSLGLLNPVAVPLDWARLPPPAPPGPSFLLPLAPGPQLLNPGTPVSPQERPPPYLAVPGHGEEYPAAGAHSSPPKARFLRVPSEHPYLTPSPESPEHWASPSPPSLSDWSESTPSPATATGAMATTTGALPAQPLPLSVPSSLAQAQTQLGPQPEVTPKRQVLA
Assay [10] in a line: probe aEGFR binding to arrayed compounds – biochemical, biotinylated probe, 635/667 nm fluorescence, primary screen (AID 1097).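 Further: probe is a biotinylated anti-EGFR antibody binding compounds printed on slides; score combines fluorescence near 667 nm and signal to noise of each spot.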 The following applies: small-molecule microarray, higher = more signal.

Active and inactive are the calls of the source.

Sequence of Torsin-1A-interacting protein 2 (Homo sapiens) (Q8NFQ8 whole entry, looked up): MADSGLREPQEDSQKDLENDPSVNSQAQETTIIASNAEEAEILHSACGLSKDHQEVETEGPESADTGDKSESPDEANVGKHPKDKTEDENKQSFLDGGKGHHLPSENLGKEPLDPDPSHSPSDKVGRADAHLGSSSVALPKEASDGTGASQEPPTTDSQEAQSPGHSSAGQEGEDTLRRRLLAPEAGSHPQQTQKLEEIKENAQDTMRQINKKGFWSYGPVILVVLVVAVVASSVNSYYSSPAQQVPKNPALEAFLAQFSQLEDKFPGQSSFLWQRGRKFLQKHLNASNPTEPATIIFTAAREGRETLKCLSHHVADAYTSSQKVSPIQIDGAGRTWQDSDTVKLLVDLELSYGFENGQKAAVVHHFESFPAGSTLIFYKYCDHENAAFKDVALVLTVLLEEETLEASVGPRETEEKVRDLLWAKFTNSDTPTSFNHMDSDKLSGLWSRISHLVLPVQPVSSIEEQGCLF

On to `CC[C@@H]1C=C(C(=O)O)[C@H](c2ccco2)N1S(=O)(=O)c1ccc(C)cc1`, for which the composite z-score was 0.475 in assay [1]; 0.0172 in assay [5]; -0.0644 in assay [7]; 0.237 in [8]; -0.14 in assay [9]; -0.171 in [10]. For the same compound, the z-score in assay [2] is 0.316 (inactive); in assay [3], 0.535 (inactive); in [4], -0.407 (inactive); in assay [6], 0.0597 (inactive).
In the case of `C=CCOC(=O)[C@H]1[C@@H]2C(=O)O[C@@H](c3ccccc3)[C@@H](c3ccccc3)N2[C@@H](c2ccc(OCCOC(=O)[C@@H]3C[C@@H]4C(=O)N5CCC[C@H]5C(=O)N4[C@@H]3c3cccc(OCCO)c3)cc2)[C@]12C(=O)Nc1ccccc12`, the composite z-score in assay [1] was found to be 1.53; in assay [5] it was 2.64; in assay [7], 0.108; in assay [8], 0.98; in [9] it was 1.13; in assay [10] it was 0.0617. Also, the z-score was 1.06 (inactive) in assay [2], 0.983 (inactive) in [3], 2.72 (inactive) in assay [4] and 0.0706 (inactive) in assay [6].
In the case of `COCCOC(=O)N1C(=O)[C@@]2(c3cc(C#Cc4ccc(OC)cc4)ccc31)[C@H](C(N)=O)[C@H]1C(=O)O[C@H](c3ccccc3)[C@H](c3ccccc3)N1[C@@H]2c1ccccc1OCCO`, the composite z-score in [1] turned out to be 1.54; in [5] it was 2.33; in assay [7] it was 0.306; in assay [8] it was 1.55; in assay [9], 1.08; in [10], 0.245. The z-score in assay [2] is 1.05 (inactive); in [3] it was 0.649 (inactive); in assay [4], 3.72 (inactive); in [6], 0.071 (inactive).
For the compound `COC(=O)[C@@]1(Cc2ccc(F)cc2)[C@H]2c3cc(C(=O)N(C)C)n(CC4CC4)c3C[C@H]2CN1C(=O)c1ccccc1`, the composite z-score in assay [1] was found to be 1.45; in [5] it was 3.57; in [7], 1.41; in [8], 0.506; in [9] it was 1.06; in assay [10], 0.973. In addition, the z-score was 0.712 (inactive) in [2], 0.877 (inactive) in assay [3], 2.49 (inactive) in assay [4] and -0.334 (inactive) in assay [6].
Consider `CN1C(=O)C2C=CC(C(O)c3ccc(I)cc3)N(N3CCCCC3)C2C1=O` (stereo not given), for which the composite z-score in assay [1] was 1.55; in [5] it was 3.36; in assay [7], 0.583; in assay [8] it was 0.282; in assay [9], 1.04; in assay [10] it was 0.0747. In addition, the z-score in [2] was 0.276 (inactive); in [3], -1.13 (inactive); in assay [4] it was -0.0412 (inactive); in [6] it was -1.74 (inactive).
In the case of `COc1ccc([Si](C)(C)[C@@H]2[C@@H](CC(=O)N3Cc4ccccc4C[C@H]3CO)O[C@]3(C(=O)N(C)c4c(Br)cc(C)cc43)[C@H]2C)cc1`, the composite z-score in assay [1] is 1.54; in assay [5] it was 1.84; in assay [7], -0.174; in [8], 1.55; in [9], 1.12; in assay [10], -0.0409. Besides, the z-score in assay [2] was -0.069 (inactive); in assay [3] it was 1.2 (inactive); in [4] it was 2.03 (inactive); in [6], 0.064 (inactive).
Take `CC1(C)[C@@H]2CC(C(O)C3C=CC4C(=O)N(c5ccccc5)C(=O)C4N3Nc3ccccc3)=C[C@H]1C2` (stereo not given in full): the composite z-score is -0.0035 in assay [1]; 2.58 in [5]; -0.0008 in assay [7]; -0.161 in assay [8]; 0.367 in assay [9]; -0.0431 in [10]. Moreover, the z-score was -0.4 (inactive) in [2], 0.286 (inactive) in assay [3], -0.136 (inactive) in assay [4] and -0.936 (inactive) in [6].
Take `CO[C@H]1O[C@H](CO)[C@@H](OC(=O)Nc2ccc(Br)cc2)[C@H](OC(=O)c2cc3ccccc3[nH]2)[C@H]1OC(=O)c1cc2ccccc2[nH]1`: the composite z-score in [1] came to 1.39; in [5], 2.48; in assay [7], 0.0166; in [8], 0.514; in [9] it was 0.944; in [10] it was 0.0686. Also, the z-score was -1.96 (inactive) in assay [2], -1.59 (inactive) in [3], -0.654 (inactive) in assay [4] and 2.05 (inactive) in assay [6].
In the case of `COc1ccc([C@H]2C[C@H]3C(Br)=C[C@@H]2C(=O)[C@]32CO2)cc1`, the composite z-score in assay [1] is -0.431; in [5], -0.807; in assay [7] it was -0.0561; in assay [8], 0.101; in assay [9] it was -0.282; in assay [10], -0.217. Also, the z-score in assay [2] was 0.29 (inactive); in assay [3] it was -3.66 (inactive); in assay [4] it was -0.417 (inactive); in assay [6], 1.7 (inactive).
For `CC(C)C[C@H]1NC(=O)[C@@]23C(=O)N[C@@H](Cc4ccccc4)C2[C@H](C)[C@@]2(C)O[C@H]2C3/C=C/C/C=C\CNC(=O)[C@H](Cc2ccccc2)NC1=O` (stereo not given in full), the composite z-score is 1.14 in assay [1]; 1.13 in assay [5]; -0.157 in assay [7]; 1.39 in [8]; 0.937 in assay [9]; -0.156 in assay [10]. For the same compound, the z-score in [2] was 0.871 (inactive); in assay [3] it was -0.388 (inactive); in assay [4], -0.332 (inactive); in assay [6], 0.11 (inactive).
With `C=C(CCCC)C(=O)CC[C@@H](OC(=O)c1cccnc1)c1ccc(CO)o1`, the composite z-score in [1] was 1.55; in assay [5] it was 1.45; in assay [7] it was -0.105; in [8] it was 1.61; in assay [9] it was 1.12; in assay [10], 0.021. Besides, the z-score is 0.544 (inactive) in [2], 0.115 (inactive) in assay [3], 0.275 (inactive) in [4] and -0.211 (inactive) in assay [6].
With `C#CCN(CC=C(C)C)[C@H](CO)c1ccccc1`, the composite z-score in assay [1] is 0.489; in [5] it was 0.0196; in assay [7], -0.0518; in [8] it was 0.223; in assay [9], 0.109; in assay [10], -0.0814. Besides, the z-score is -0.319 (inactive) in [2], -4.47 (inactive) in [3], -1.92 (inactive) in assay [4] and 0.333 (inactive) in [6].
For the compound `CN(C)CCCNC(=O)[C@@]1(c2ccc([N+](=O)[O-])cc2)CC(=O)N(C2CCCCC2)[C@@H]1c1ccc(CO)cc1I`, the composite z-score in assay [1] was 1.07; in assay [5], 1.84; in [7], -0.147; in assay [8], 0.331; in assay [9] it was 0.215; in [10], -0.0679. Besides, the z-score is -1.13 (inactive) in assay [2], -20.1 (active) in [3], -3.11 (inactive) in assay [4] and -0.112 (inactive) in assay [6].
Turning to `COc1ccc([Si](C)(C)[C@H]2[C@H](CC(=O)N3Cc4ccccc4C[C@H]3CO)O[C@@]3(C(=O)N(Cc4ccc(N5CCC5=O)cc4)c4ccccc43)[C@@H]2C)cc1`, the composite z-score turned out to be 1.54 in [1]; 2.6 in assay [5]; 0.148 in assay [7]; 1.57 in assay [8]; 1.14 in assay [9]; 0.0321 in assay [10]. In addition, the z-score is -1.57 (inactive) in [2], 0.52 (inactive) in [3], 0.98 (inactive) in assay [4] and 1.65 (inactive) in assay [6].
